The results in this text go back to PubChem BioAssay (NCI).

The panel holds about 83,000 compounds, 20% with a hit somewhere; the sample as a whole holds those more often.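 The endpoint reported here, percent growth, reads 100 for growth as untreated, 0 for no net growth and -100 for all cells dead.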 Activity calls are given as the source filed them. How the source made its calls: active means growth percent below 10; inactive means the rest.

The first test has as its system SK-OV-3 ovarian. The experiment in a line: NCI-60 one-dose screen, 48 h (100 = growth as untreated, 0 = no growth, -100 = all killed). The note with it: 10 µM.
For the compound `O=C1OCC2=C1C(c1ccc(Cl)c(Cl)c1)c1cc3c(cc1N2CCO)OCCO3` (stereo unspecified), the growth is 29.5% (inactive).

As for `NC(=S)N=Nc1c(O)c2ccccc2c2ccccc12`, the growth is 92.3% (inactive).

With `Cc1cccc(C)c1NC(=O)c1sc2nc3c(cc2c1N)C(=O)CCC3`, the growth was 22.5% (inactive).

As to `Nc1ccc2c(c1)C1(CCC2)NC(=O)NC1=O` (stereo unspecified), the growth is 109% (inactive).

Turning to `CSc1nc(=O)n(Cc2ccc(Cl)cc2)c(=O)[nH]1`, the growth was 99.7% (inactive).

`CN1CCC2(CC1)NC(=O)c1c(c3ccc(Cl)c(Cl)c3n1C)C2C#N` (stereo unspecified): the growth was 86.1% (inactive).

Take `c1ccc2c(c1)oc1c3cccnc3ccc21`: the growth was 87.7% (inactive).

Regarding `COc1cc(Cl)cc(-c2nn(-c3cccc(NC(=O)Nc4ccc(Cl)c(Cl)c4)c3)cc2-c2ccncc2)c1`, the growth is 14.2% (inactive).

Regarding `Cc1cn(C2CCCCO2)c(=O)nc1NO` (stereo unspecified), the growth is 119% (inactive).

Regarding `Cc1ccc(Nc2nnc(-c3cc(-c4ccncc4)n(-c4ccccc4)n3)s2)cc1`, the growth was 100% (inactive).

`CCOC(=O)N/N=C\C(C)=N\NC(=O)OCC`: the growth was 98.7% (inactive).

Regarding `COc1ccc(-c2cc(/C=C3\C(=O)Nc4ccc(Cl)cc43)[nH]n2)cc1OC`, the growth was 94.6% (inactive).

With `Nc1nc(N)c2c(ccc3nccc32)[nH]1`, the growth was 58.8% (inactive).

For `O=C(O)c1ccc(Cl)cc1Nc1ccc(F)cc1`, the growth is 70.9% (inactive).

Turning to `CC(C)=CCc1cc(O)cc2c1OC(C=C(C)C)C1=C2C(=O)C2=C(C1=O)S(=O)(=O)CCN2` (stereo unspecified), the growth is 84.7% (inactive).

For `COc1ccc(OC)c(/C=C/c2nc(SCc3ccccc3)n(-c3ccc(Cl)cc3)n2)c1`, the growth was 86.2% (inactive).

As for `N=C(N)c1ccc(-c2ccc(-c3cccs3)s2)cc1`, the growth is 65.9% (inactive).

In the case of `Nc1ccn(C2CC(O)C(CO)O2)c(=O)n1` (stereo unspecified), the growth was 105% (inactive).

In the case of `S=c1[nH]ccn1-c1c(Cl)cccc1Cl`, the growth is 102% (inactive).

With `COC(=O)c1c(-c2ccccc2)csc1NC(=O)c1c(-c2ccccc2)noc1C`, the growth is 58.6% (inactive).

As to `Cc1cc(N(CCCNc2ccnc3cc(Cl)ccc23)Cc2cccs2)nc(Cl)n1`, the growth was 42.4% (inactive).

For `NC(=O)CC1(c2ccccc2)CCCCC1`, the growth was 103% (inactive).

On to `c1ccc(CP(Cc2ccccc2)c2ccccc2)cc1`, for which the growth was 100% (inactive).

As to `c1ccc(C(NC2CC3CCC2C3)c2ccccc2)cc1` (stereo unspecified), the growth is 95.9% (inactive).

As to `CSCCCNC(=O)c1ccc2c(c1)/C(=C/c1[nH]c(C)cc1C)C(=O)N2`, the growth is 20.5% (inactive).

In the case of `CCN1Cc2c(/C=C/c3ccccc3)nc3ccc(OC)cc3c2N(c2cccc(Cl)c2)C1`, the growth is 77.3% (inactive).

Regarding `O=C(Nc1nc2ccccc2s1)Nc1ccc([N+](=O)[O-])cc1Cl`, the growth was 63.9% (inactive).

As to `CC/C(=C(/c1ccc(OCCN(C)C)cc1)c1ccc(OC(=O)CCC(=O)c2c(C)[nH]c(/C=C3\N=C(c4ccc[nH]4)C=C3OC)c2C)cc1)c1ccccc1`, the growth was 63.5% (inactive).

Consider `O=C(O)C(SC(C(=O)O)c1ccccc1)c1ccccc1` (stereo unspecified), for which the growth is 99.7% (inactive).

A further test deals with IGROV1 ovarian. The description is as above. To be noted: 10 µM.
As to `Cc1cc2c(C)c3cc(C)c(N)cc3nc2cc1N`, the growth is -1.9% (active).

For the compound `CCCCCC(=O)c1ccc(OCCCN2CCN(C(=O)OCC)CC2)cc1`, the growth is 112% (inactive).

With `COc1cc(/C=N/NC(=O)c2ccccc2Nc2ccnc(C(F)(F)F)c2)ccc1O`, the growth was 123% (inactive).

For `Cc1ccc(CC#N)cc1C`, the growth was 74.9% (inactive).

Take `COc1ccc(-c2nc3ncccn3c2-c2nnc(-c3ccc(F)cc3)o2)cc1`: the growth is 110% (inactive).

As to `O=[P@@]1(c2ccccc2)O[C@H](COCc2ccccc2)[C@@H](OCc2ccccc2)[C@H](OCc2ccccc2)[C@H]1O`, the growth was 78.3% (inactive).

`O=C1/C(=C\c2ccc(Cl)cc2)CN(C(=S)Nc2ccccc2)C/C1=C\c1ccc(Cl)cc1`: the growth was -72.9% (active).

For `COc1cc(-c2cc(/C=C/C(=O)c3ccc(Cl)c(Cl)c3)[nH]n2)cc(OC)c1OC`, the growth was 108% (inactive).

In the case of `Clc1ccc(Nc2ccnc(NCCCNc3ccnc4cc(Cl)ccc34)n2)cc1`, the growth is -6.05% (active).

For the compound `O=C1OCC2=C1C(c1ccc(Cl)c(Cl)c1)c1cc3c(cc1N2CCO)OCCO3` (stereo unspecified), the growth is 34.6% (inactive).

As to `NC(=S)N=Nc1c(O)c2ccccc2c2ccccc12`, the growth was 68.9% (inactive).

For `Cc1cccc(C)c1NC(=O)c1sc2nc3c(cc2c1N)C(=O)CCC3`, the growth is 89.4% (inactive).

On to `CSc1nc(=O)n(Cc2ccc(Cl)cc2)c(=O)[nH]1`, for which the growth was 132% (inactive).

`CN1CCC2(CC1)NC(=O)c1c(c3ccc(Cl)c(Cl)c3n1C)C2C#N` (stereo unspecified): the growth was 73.4% (inactive).

Turning to `c1ccc2c(c1)oc1c3cccnc3ccc21`, the growth is 54.4% (inactive).

On to `COc1cc(Cl)cc(-c2nn(-c3cccc(NC(=O)Nc4ccc(Cl)c(Cl)c4)c3)cc2-c2ccncc2)c1`, for which the growth was 36.7% (inactive).

As for `Cc1cn(C2CCCCO2)c(=O)nc1NO` (stereo unspecified), the growth is 113% (inactive).

On to `Cc1ccc(Nc2nnc(-c3cc(-c4ccncc4)n(-c4ccccc4)n3)s2)cc1`, for which the growth was 89.2% (inactive).

In the case of `CCOC(=O)N/N=C\C(C)=N\NC(=O)OCC`, the growth is 108% (inactive).

Regarding `COc1ccc(-c2cc(/C=C3\C(=O)Nc4ccc(Cl)cc43)[nH]n2)cc1OC`, the growth was 66.8% (inactive).

With `CNc1ccc(CSc2ccc(C)cc2)cc1`, the growth was 78.6% (inactive).

Consider `O=C(O)c1ccc(Cl)cc1Nc1ccc(F)cc1`, for which the growth was 119% (inactive).

As for `CC(C)=CCc1cc(O)cc2c1OC(C=C(C)C)C1=C2C(=O)C2=C(C1=O)S(=O)(=O)CCN2` (stereo unspecified), the growth is -0.954% (active).

As to `COc1ccc(OC)c(/C=C/c2nc(SCc3ccccc3)n(-c3ccc(Cl)cc3)n2)c1`, the growth is 43.9% (inactive).

`N=C(N)c1ccc(-c2ccc(-c3cccs3)s2)cc1`: the growth is 94.9% (inactive).

With `COC(=O)c1c(-c2ccccc2)csc1NC(=O)c1c(-c2ccccc2)noc1C`, the growth is 20.6% (inactive).

For the compound `Cc1cc(N(CCCNc2ccnc3cc(Cl)ccc23)Cc2cccs2)nc(Cl)n1`, the growth was 50.8% (inactive).

Regarding `c1ccc(CP(Cc2ccccc2)c2ccccc2)cc1`, the growth is 78.6% (inactive).

Consider `c1ccc(C(NC2CC3CCC2C3)c2ccccc2)cc1` (stereo unspecified), for which the growth was 109% (inactive).

Turning to `CSCCCNC(=O)c1ccc2c(c1)/C(=C/c1[nH]c(C)cc1C)C(=O)N2`, the growth is -12.5% (active).

As to `CC/C(=C(/c1ccc(OCCN(C)C)cc1)c1ccc(OC(=O)CCC(=O)c2c(C)[nH]c(/C=C3\N=C(c4ccc[nH]4)C=C3OC)c2C)cc1)c1ccccc1`, the growth is 27.6% (inactive).

In the case of `O=C(O)C(SC(C(=O)O)c1ccccc1)c1ccccc1` (stereo unspecified), the growth is 115% (inactive).
